# Reference: PubChem BioAssay AID463195 (Sanford-Burnham Center for Chemical Genomics, 2010)
# About 4,600 (1.4%) of roughly 330,000 compounds were called active. This excerpt belongs to a sample that is enriched for actives. Values without a mark were called inactive.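 The calls were made as follows: active = inhibition of 40% or more at the single tested concentration; inactive = the rest.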
# Assay: growth inhibitors of isogenic TIM10 control yeast, primary screen, counter-screen for tim10-1 yeast inhibitor project, luminescence, uHTS (AID 463195);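 also: wild-type TIM10 isogenic control strain grown at permissive 25 °C; 0% = DMSO yeast wells and 100% = minimal medium wells without yeast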
# Details: S. cerevisiae TIM10 strain growth, BacTiter-Glo luminescence, 24 h; at 10 µM; active compounds read high
row,Compound,inhibition
1,O=C(CCC1CCCN(C(=O)c2ccc(F)c(F)c2)C1)N1CCN(c2ccccn2)CC1 (stereo not drawn),13.4%
2,Nc1cc(OC(=O)c2ccccc2Br)nn1S(=O)(=O)c1ccccc1,46.5% (active)
3,O=C(Nc1cccc(NC(=O)N2CCN(c3ccccc3)CC2)c1)N1CCN(c2ccccc2)CC1,-4.11%
4,CC(OC(=O)c1ccc(S(=O)(=O)N2CCOCC2)cc1)c1ccccc1 (stereo not drawn),10.1%
5,c1ccc(-c2nnc3n2NC(c2ccc4c(c2)OCO4)S3)cc1 (stereo not drawn),57.8% (active)
6,CCOC(=O)CNC(=O)CSc1ccc2nnc(-c3cccnc3)n2n1,-17.7%
7,C=CCO/N=C(\C)c1c(O)c(C)c(-c2ccccc2)n(-c2ccccc2)c1=O,30.7%
8,CCN(CC)C(=O)COc1coc(CN2CCN(Cc3ccccc3)CC2)cc1=O,16.8%
9,NS(=O)(=O)c1ccc(NC(=S)NC(=O)c2cccc(Br)c2)cc1,19.3%
10,S=C(Nc1cccc(Cl)c1)Nc1ccc2c(c1)OCCO2,20.4%
11,CSc1ccc(S(=O)(=O)NC2CCCCC2)cc1,5.32%
12,Cn1c(CC2Sc3ccccc3NC2=O)nnc1SCC(=O)c1ccc(Cl)cc1 (stereo not drawn),2.41%
13,Cc1ccc2nc(-c3ccc(Br)cc3)cn2c1,40.3% (active)
14,CCN(CC)P(=O)(Nc1ccc(SC(F)F)cc1)c1ccc(N(C)C)cc1NC(=O)c1ccco1 (stereo not drawn),19%
15,Cc1cc(N)n2nc(-c3ccc(C(C)(C)C)cc3)cc2n1,45.3% (active)
16,COc1ccc(N2CCN(C(=O)/C(C#N)=C/c3ccccc3)CC2)cc1,36%
17,c1ccc2c(NCC3CCCO3)nc(-c3ccncc3)nc2c1 (stereo not drawn),19.5%
18,CCNC(=S)N(CCc1c(C)[nH]c2ccc(C)cc12)Cc1ccco1,41.2% (active)
19,CC1=C(C(N)=O)C(c2ccc3c(c2)OCO3)n2nc(-c3cccc(C)c3)nc2N1 (stereo not drawn),2.9%
20,COC(=O)Cc1c(O)ccn(Cc2cccc(C(F)(F)F)c2)c1=O,11.1%
21,O=[N+]([O-])c1cc([N+](=O)[O-])c(Oc2cc(F)cc(F)c2F)cc1NN1CCCCC1,-1.5%
22,Cc1ccc(C)c(NC(=O)C2Cc3ccccc3CN2C(=O)OCc2ccccc2)c1 (stereo not drawn),27.9%
23,CCc1ccc(CN2C(=O)c3ccccc3C2C(=O)NCC2CCCO2)cc1 (stereo not drawn),-1.35%
24,Cc1ccc(C(=O)O/N=C(\N)c2ccccn2)cc1Cl,28.2%

row,Compound,inhibition
1,Cc1cccc(NC(=O)CN2CCN(CC(=O)NCC3(N4CCCCC4)CCCCC3)CC2)c1C,-26%
2,Cc1nnc(-c2ccc(Oc3ccc(C)c(C)c3)c([N+](=O)[O-])c2)o1,17.1%
3,CCOC(=O)c1cnn(Cc2ccccc2Cl)c1N,1.13%
4,COc1ccc(CNc2ncnc3ccccc23)cc1,2.62%
5,CCCC(=O)n1nc(NCc2ccc(OC)cc2)nc1NCc1ccc(OC)cc1,-4.33%
6,C=CC[C@H](CC(=O)OC(C)(C)C)C(=O)OC[C@H]1CCCN1C(=O)[C@H](CC=C)CC(=O)N(CCO)Cc1ccccc1,4.94%
7,CC(C)c1nc(SCC(=O)Nc2cccc(C(=O)O)c2)c2c3c(sc2n1)CCCC3,6.83%
8,Fc1ccc(-n2c(Cc3ccccc3)nnc2SCc2nc(-c3ccc(Cl)cc3)no2)cc1,41% (active)
9,CC(C)[C@@H](C(=O)O)N(Cc1cccc(CN([C@H](C(=O)O)C(C)C)S(C)(=O)=O)c1)S(C)(=O)=O,10.1%
10,COc1cc2ccccc2cc1C(=O)N1CCOCC1,5.86%
11,CCc1cccc(NC(=O)C2CCCN(S(=O)(=O)c3ccc4[nH]c(=O)ccc4c3)C2)c1 (stereo not drawn),-4.86%
12,COC(=O)Nc1ccc(S(=O)(=O)N2CCN(CCN3C(=O)C4C5C=CC(C5)C4C3=O)CC2)cc1 (stereo not drawn),-10.8%
13,CSC1=N/C(=C\C=C\c2cccs2)C(=O)S1,46.2% (active)
14,Cn1c(Cc2csc(N)n2)nnc1SC/C=C/c1ccccc1,7.09%
15,Cn1cc(CCC(=O)NC2CC2)c2ccccc21,4.31%
16,O=C(Nc1cccc(-c2nc3ncccc3o2)c1)c1ccco1,12.8%
17,Cc1cccc(N=Nc2c(O)[nH]c3ccc(F)cc23)c1,45% (active)
18,CCN(CC(=O)Nc1ccc2c(c1)OCCO2)Cc1cc(=O)oc2cc(C)c(C)cc12,2.82%
19,COC(=O)c1c(NC(=O)CN2CCN(S(=O)(=O)c3ccccc3[N+](=O)[O-])CC2)sc2c1CCC(C)C2 (stereo not drawn),14.5%
20,CCCN(CC1COc2ccccc2O1)C(=S)Nc1ccc(C)cc1 (stereo not drawn),30.5%
21,CCSc1ncnc2c(C#N)c3n(c12)CCCCC3,-29.8%
22,Cc1ccc(N2C(=O)CC(NCc3ccc4c(c3)OCO4)C2=O)cc1Cl (stereo not drawn),9.87%
23,S=C(Nc1ccc(Br)cc1)NC1CCN(Cc2ccccc2)CC1,-24.3%
24,c1ccc(C2=Nc3cccc4cccc(c34)N2)cc1,42.2% (active)

row,Compound,inhibition
1,CCc1ccc(S(=O)(=O)N/N=C\c2ccc([N+](=O)[O-])o2)cc1,14.1%
2,CC(=O)N1c2ccccc2N(Cc2ccc([N+](=O)[O-])cc2)C(=O)C1(C)C,27.8%
3,Cc1onc(C(=O)NCc2ccc(F)cc2)c1[N+](=O)[O-],-0.126%
4,N/C(=N\OC(=O)Cc1ccccc1[N+](=O)[O-])c1ccc(Br)cc1,57.9% (active)
5,COc1ccc(O)c(C(=O)c2cnc3c(c2)c(-c2ccc(F)cc2)c(C#N)c(=O)n3C)c1,40.2% (active)
6,O=[N+]([O-])c1ccccc1/C=C/CN1CCC(O)CC1,-13.6%
7,Nn1cnnc1N/N=C/c1cc([N+](=O)[O-])c(Cl)cc1Cl,-10.5%
8,Cc1ccc(C)c(OCCC(=O)OCC(=O)N2CCN(c3ccccc3)CC2)c1,5.69%
9,CSCCC(NS(=O)(=O)c1ccc(C)cc1)C(=O)N1CCCC1 (stereo not drawn),-9.58%
10,COc1cc([N+](=O)[O-])ccc1NC(=O)COC(=O)CCOc1ccc(C)cc1,49% (active)
11,O=C1Oc2ccccc2C(=O)/C1=C/c1ccccc1O,61.4% (active)
12,O=C(Nc1ccc(Br)cn1)c1ccc([N+](=O)[O-])o1,57.3% (active)
13,Cn1c(CNC(=O)c2ccco2)nnc1SCC(=O)N1CCN(c2ccccc2)CC1,2.03%
14,O=[N+]([O-])c1ccccc1S(=O)(=O)Nc1cccc2cccnc12,44.6% (active)
15,COc1ccc(OCC(=O)OCCN(C)C)cc1,6.08%
16,O=C(NCCc1c[nH]c2ccccc12)c1cccc(Br)c1,4.34%
17,CN(c1ccc(O)cc1)c1nc(-c2cccnc2)cs1,-2.92%
18,O=C(Nc1cccc(Cl)c1Cl)c1ccccc1NC(=O)C1CC=CCC1C(=O)O (stereo not drawn),-0.652%
19,O=[N+]([O-])c1cccc2ncccc12,-18%
20,NC(=S)Nc1c(Cl)cccc1Cl,-2.06%
21,COc1cc(C(=O)NN(CCC#N)C2=NS(=O)(=O)c3ccccc32)cc(OC)c1OC,8.55%
22,CC1CC(C)CN(CCC(=O)Nc2ccc3c(c2)CCC3)C1 (stereo not drawn),-5.01%
23,Cc1[nH]n(C(N)=S)c(=O)c1N=Nc1ccc(Cl)cc1Cl,50.4% (active)
24,COc1ccccc1-c1n[nH]c2c1[C@H](C)CC[C@H]2C(C)C,56% (active)

row,Compound,inhibition
1,COC(C/C=C/C(=O)[C@@H](C)OCc1ccccc1)OC,50.1% (active)
2,Cc1ccc(N(CC(=O)NCC2CCCO2)C(=O)CNS(=O)(=O)c2ccc(Cl)cc2)cc1 (stereo not drawn),11.1%
3,Cc1nnc(SCc2ccc(C(=O)c3ccc(Cl)cc3)o2)n1-c1ccccc1,7.12%
4,Cc1ccc2nc(N3CCN(C(=O)c4ccco4)CC3)sc2c1,-6.8%
5,N/C(=N\OC(=O)c1cc(-c2ccccc2)nc2ccccc12)c1ccncc1,61.8% (active)
6,COC1=C(N2CCOCC2)C(=O)c2ccccc2C1=O,-3.21%
7,O=C(O)Cc1csc(NC(=O)CSc2nnnn2-c2ccc(O)cc2)n1,-3.77%
8,CCOc1ccccc1C1NC(=O)NC(C)=C1C(=O)OCc1ccco1 (stereo not drawn),0.932%
9,COc1ccc(CCNC(=O)CSc2nnc(-c3cccc(F)c3)o2)cc1OC,1.74%
10,O=C(Nc1cccc(S(=O)(=O)N2CCCC2)c1)c1cncc(Br)c1,97% (active)
11,CCC1CCc2c(sc(NC(C)=O)c2C#N)C1 (stereo not drawn),7.23%
12,C[C@@H]1CC[C@@]2(OC1)O[C@H]1C[C@H]3[C@@H]4CC=C5C[C@@H](O)[C@H](O)C[C@]5(C)C4CC[C@]3(C)[C@H]1[C@@H]2C (stereo partly drawn),-10.1%
13,CN(C)CCCN(C(=O)c1ccc(S(=O)(=O)N2CCCCCC2)cc1)c1nc2ccc(Br)cc2s1,34.5%
14,CC(OC(=O)c1cc2ccccc2o1)C(=O)Nc1ccc(N2CCOCC2)cc1 (stereo not drawn),3.94%
15,Cc1cccc(NC(=O)Nc2cccc(Oc3c(F)c(F)c(F)c(F)c3F)c2)c1,8.17%
16,CCOC(=O)c1cc(C(=O)Nc2ccc(S(=O)(=O)Nc3ccc(OC)cc3)cc2)nn1C,8.95%
17,COc1cc(/C=N/NC(=O)CCc2n[nH]c(=O)[nH]c2=O)ccc1O,5.01%
18,O=C(Oc1cccc(C(=S)N2CCOCC2)c1)c1cccc(Cl)c1,17.1%
19,COc1ccc(CNC(=O)C2CCN(C(=O)c3ccco3)CC2)cc1,6.55%
20,COc1ccccc1-c1nnc(-c2ccc(F)cc2)o1,14.8%
21,Cc1cccc(/C=N/NC(=O)CNc2cccc3ccccc23)n1,8.82%
